The campaign covered roughly 39,000 compounds. About 1,500 (3.8%) were called active. The list comes from a sample in which actives are over-represented; it also holds similar structures and randomly drawn compounds.

This assay deals with HSkMC (human skeletal muscle cells). The assay can be described thus: cytotoxicity call (relative viability < 0.9). Particulars: 10 µM.
As to `C[C@@H]1CN([C@@H](C)CO)C(=O)c2c(c3ccccc3n2C)-c2ccccc2CO[C@@H]1CN(C)C(=O)c1cc(Cl)cc(Cl)c1`, the cytotoxicity call is “inactive”. Turning to `COc1ccc(CN(C)C[C@@H]2OCCCC[C@H](C)Oc3ccc(NC(=O)Nc4ccc(F)cc4)cc3C(=O)N([C@H](C)CO)C[C@@H]2C)cc1`, the cytotoxicity call is “inactive”. As to `CCCCCCO[C@@H](C)c1cccc(-c2csc(NC(=O)c3cc(Cl)c(/C=C(\C)C(=O)O)c(Cl)c3)n2)c1OC`, the cytotoxicity call is “active”. The result for `Cc1noc(C)c1S(=O)(=O)N(C)C[C@H]1Oc2ccc(N(C)C)cc2CC(=O)N([C@@H](C)CO)C[C@H]1C` reads “inactive”; that for `C[C@H](CO)N1C[C@H](C)[C@@H](CN(C)Cc2ccc(Cl)c(Cl)c2)Oc2ccc(NC(=O)Nc3ccc(C(F)(F)F)cc3)cc2C1=O`, “active”; that for `C[C@@H]1CN([C@H](C)CO)C(=O)c2cc(NC(=O)Nc3ccc(C(F)(F)F)cc3)ccc2O[C@@H](C)CCCCO[C@@H]1CN(C)C(=O)c1ccccc1`, “active”. For `COc1ccc(NC(=O)Nc2ccc3c(c2)CC(=O)N([C@H](C)CO)C[C@H](C)[C@@H](CN(C)Cc2ccc(C(F)(F)F)cc2)O3)cc1`, the cytotoxicity call is “inactive”. With `Nc1cccn2ncnc12`, the cytotoxicity call was “inactive”. As for `COc1ccc(OC)c(CCNC(=O)CN)c1`, the cytotoxicity call was “inactive”. The result for `C[C@@H]1CN([C@H](C)CO)C(=O)c2cc(NC(=O)Nc3ccc4c(c3)OCO4)ccc2O[C@H]1CN(C)Cc1ccc(C(F)(F)F)cc1` reads “inactive”; that for `C[C@@H]1CCCCO[C@@H](CN(C)CC2CCCCC2)[C@@H](C)CN([C@H](C)CO)C(=O)c2cc(NC(=O)Nc3ccc(C(F)(F)F)cc3)ccc2O1`, “active”; that for `COc1cccc2c1C(=O)c1c(O)c3c(c(O)c1C2=O)C[C@](O)(C(=O)CO)C[C@H]3O[C@H]1C[C@@H](N)[C@@H](O)[C@@H](C)O1`, “active”. Consider `C[C@H]1CN([C@@H](C)CO)C(=O)Cc2cc(NC(=O)C3CCCCC3)ccc2O[C@H]1CN(C)Cc1ccc(Oc2ccccc2)cc1`, for which the cytotoxicity call is “active”.

In the case of `Cc1cc(C=Cc2ccc3cc(N(C)C)ccc3[n+]2C)c(C)n1-c1ccccc1.O=C([O-])c1cc2ccccc2c(Cc2c(O)c(C(=O)O)cc3ccccc23)c1O`, the cytotoxicity call is “active”.

In the case of `COc1ccc(S(=O)(=O)Nc2ccc3c(c2)CC(=O)N([C@H](C)CO)C[C@@H](C)[C@@H](CN(C)S(=O)(=O)c2ccc(OC)cc2)O3)cc1`, the cytotoxicity call was “inactive”.

In the case of `C[C@@H]1CN([C@@H](C)CO)C(=O)c2cc(NC(=O)NC3CCCCC3)ccc2O[C@@H](C)CCCCO[C@@H]1CN(C)Cc1ccccc1`, the cytotoxicity call is “inactive”. Consider `O=C(C[C@H]1C[C@H]2c3cc(NC(=O)c4ccc5c(c4)OCO5)ccc3O[C@H]2[C@H](CO)O1)NCc1ccc(Oc2ccccc2)cc1`, for which the cytotoxicity call was “active”. For the molecule `C[C@@H]1CCCCO[C@@H](CN(C)Cc2ccc(C(F)(F)F)cc2)[C@H](C)CN([C@@H](C)CO)C(=O)c2cc(NC(=O)Nc3cccc4ccccc34)ccc2O1`, the cytotoxicity call was “inactive”.

`C[C@@H]1CN([C@H](C)CO)C(=O)c2cc(NC(=O)C3CCCCC3)ccc2O[C@@H]1CN(C)Cc1ccc(-c2ccccc2)cc1`: the cytotoxicity call was “inactive”. For `C[C@H]1CN([C@@H](C)CO)C(=O)Cc2cc(NC(=O)Nc3ccc(C(F)(F)F)cc3)ccc2O[C@H]1CN(C)C(=O)Nc1cccc2ccccc12`, the cytotoxicity call is “inactive”.

Consider `C[C@H]1CN([C@@H](C)CO)C(=O)CCCn2nncc2CO[C@@H]1CN(C)S(=O)(=O)c1ccc(-n2cccn2)cc1`, for which the cytotoxicity call was “inactive”.

With `C[C@H](CO)N1C[C@H](C)[C@H](CN(C)C(=O)NC2CCCCC2)OCCCC[C@H](C)Oc2ccc(NC(=O)Nc3ccc4c(c3)OCO4)cc2C1=O`, the cytotoxicity call is “inactive”. As for `O=C(CCCCCNC(=O)OCc1ccc(CO[C@H]2C[C@@H](c3csc4ccccc34)C=C(C(=O)N3CCN(Cc4ccccc4)CC3)O2)cc1)NO`, the cytotoxicity call is “inactive”. On to `Cc1noc(C)c1NC(=O)N(C)C[C@@H]1OCCCC[C@H](C)Oc2ccc(NC(=O)NC3CCCCC3)cc2C(=O)N([C@@H](C)CO)C[C@H]1C`, for which the cytotoxicity call was “inactive”. For `Cc1cccc(Oc2ccc(NC(=O)C3CCC(C)CC3)cc2)c1` (centres undefined), the cytotoxicity call is “inactive”. As for `CC(=O)Nc1ncc(CN2CCOCC2)s1`, the cytotoxicity call was “inactive”. On to `COc1ccc(CN(C)C[C@H]2OCCCC[C@H](C)Oc3ccc(NC(=O)Nc4ccc(C(F)(F)F)cc4)cc3C(=O)N([C@H](C)CO)C[C@H]2C)cc1`, for which the cytotoxicity call is “active”.

As to `Cc1ccc(S(=O)(=O)Nc2ccc3c(c2)C(=O)N([C@@H](C)CO)C[C@H](C)[C@H](CN(C)Cc2ccc(Cl)c(Cl)c2)O3)cc1`, the cytotoxicity call is “inactive”.

Take `C[C@@H]1CN([C@@H](C)CO)C(=O)c2cccc(NC(=O)CCCCCC(=O)Nc3ccccc3N)c2O[C@H]1CN(C)Cc1ccc(Cl)c(Cl)c1`: the cytotoxicity call was “inactive”. For `COC(=O)CCn1ccc(=O)[nH]c1=O`, the cytotoxicity call is “inactive”.

As for `O=C(/C=C/c1ccc(O)c(O)c1)O[C@H]1[C@H](O)C[C@](OC(=O)/C=C/c2ccc(O)c(O)c2)(C(=O)O)C[C@H]1O`, the cytotoxicity call is “inactive”.

Consider `CC(C)NC(=O)Nc1ccc2c(c1)CC(=O)N([C@H](C)CO)C[C@@H](C)[C@H](CN(C)C(=O)Nc1ccc3c(c1)OCO3)O2`, for which the cytotoxicity call was “inactive”.

Take `COc1ccc(NC(=O)N(C)C[C@H]2Oc3ccc(NS(=O)(=O)c4c(C)noc4C)cc3C(=O)N([C@@H](C)CO)C[C@H]2C)cc1`: the cytotoxicity call was “inactive”. Regarding `Cc1ccc(S(=O)(=O)N(C)C[C@@H]2Oc3ccc(NC(=O)Nc4ccc(C(F)(F)F)cc4)cc3CC(=O)N([C@H](C)CO)C[C@H]2C)cc1`, the cytotoxicity call is “inactive”.

Turning to `C[C@H](CO)N1C[C@H](C)[C@H](CN(C)C(=O)Cc2ccncc2)Oc2cc(C#CC3(O)CCCC3)ccc2S1(=O)=O`, the cytotoxicity call was “inactive”. The result for `C[C@H](CO)N1C[C@H](C)[C@H](CN(C)CC2CC2)OCCCC[C@H](C)Oc2ccc(NS(=O)(=O)c3ccc(Cl)cc3)cc2C1=O` reads “inactive”; that for `C[C@@H]1CCCCO[C@H](CN(C)Cc2ccccc2)[C@@H](C)CN([C@@H](C)CO)C(=O)c2cc(NC(=O)NC3CCCCC3)ccc2O1`, “inactive”. `CC(C)(C)NCCCCOc1ccc(Cl)cc1C(C)(C)C`: the cytotoxicity call is “inactive”. As for `O=C(C[C@H]1C[C@@H]2c3cc(NC(=O)NC4CCCC4)ccc3O[C@@H]2[C@H](CO)O1)NCc1ccc(-c2ccccc2)cc1`, the cytotoxicity call was “inactive”.

The record behind these values is the antibiotic and cytotoxicity screens of Wong et al. (2023).
